Screening data (PubChem BioAssay)
VLA-4 inh – inhibition in a human VLA-4 binding assay; 330,000 tested, 0.2% active; AID 2557; VLA-4 expressing cells, ligand binding flow cytometry; inhibition, % (about 7 µM as worked out from the volumes in the protocol); in the data active means inhibition above about 50%
B2AR ag – human beta-2 adrenergic receptor agonism by FAP | P07550 | Am2.2-beta2AR cells, FAP receptor internalization, flow cytometry | response, % (no concentration beside the values) | 340,000 tested, 0.43% active | AID 504454;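 active means response above a set limit, near 3 SD of response in nonfluorescent compounds, cut at about 42% in these data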
GRK2 inh – human GRK2 inhibition via aptamer displacement; P25098; bead flow cytometry, FAM-aptamer displacement from GRK2; inhibition of aptamer binding, % at 10 µM; 330,000 tested, 0.59% active; AID 488847;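 active means inhibition of aptamer binding above 40%, roughly 3 SD of noise, on plates passing a quality check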;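 further: median bead fluorescence of bound FAM aptamer so fluorescent compounds give negative values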
Target sequence (P25098 whole entry, looked up): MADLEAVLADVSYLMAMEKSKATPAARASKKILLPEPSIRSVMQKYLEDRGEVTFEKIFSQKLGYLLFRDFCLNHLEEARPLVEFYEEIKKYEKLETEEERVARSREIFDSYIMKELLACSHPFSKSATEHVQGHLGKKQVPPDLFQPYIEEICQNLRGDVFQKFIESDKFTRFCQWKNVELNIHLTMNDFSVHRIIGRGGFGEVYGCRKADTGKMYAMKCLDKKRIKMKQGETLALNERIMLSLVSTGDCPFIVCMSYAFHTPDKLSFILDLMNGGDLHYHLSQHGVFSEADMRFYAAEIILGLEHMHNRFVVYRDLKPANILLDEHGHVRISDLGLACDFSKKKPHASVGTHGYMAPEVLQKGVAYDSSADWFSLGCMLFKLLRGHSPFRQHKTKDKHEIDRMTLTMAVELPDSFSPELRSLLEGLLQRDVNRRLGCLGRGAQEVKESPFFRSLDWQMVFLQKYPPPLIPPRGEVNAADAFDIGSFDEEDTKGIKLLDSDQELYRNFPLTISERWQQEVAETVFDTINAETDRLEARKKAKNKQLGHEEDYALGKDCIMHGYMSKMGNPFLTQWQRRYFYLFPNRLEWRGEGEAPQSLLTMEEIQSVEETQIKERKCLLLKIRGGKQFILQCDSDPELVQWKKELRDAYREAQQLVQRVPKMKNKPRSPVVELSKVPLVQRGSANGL
Bfl-1 A1 inh – inhibitors of the anti-apoptotic protein A1, read as caspase activation. MEF A1-2A-BIM cells, Caspase-Glo 3/7 luminescence, 3 h; percent of clofoctol response, vehicle zero. caspase activation, % (test concentration not listed). 330,000 tested, 0.066% active. AID 2462;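 active means over half of replicate activation scores above 10%, or exactly half above 10 with the replicate mean above 10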
NTR1 agonist – NTR1 (human) agonism | P30989 | NTR1-U2OS beta-arrestin-GFP spot imaging, agonist mode | activation, % at 20 µM | 330,000 tested, 0.17% active | AID 493036;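 active means activation at or above 40% of the spot to cytoplasm intensity ratio, with at least 20 cells analyzed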;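 further: 0% = DMSO without peptide and 100% = 100 nM NTR1 peptide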
Numbers without * were called inactive; . = not tested or not shown. This is a sample that favours compounds with a hit; in the whole collection about 1.3% have one here.

SMILES	VLA-4 inh	B2AR ag	GRK2 inh	Bfl-1 A1 inh	NTR1 agonist
COc1cc(/C=C2\C(=O)NC(=O)N(c3ccccc3)C2=O)cc(OC)c1OC	9.8	-0.4	0.0	-0.3	-0.6
O=C1NC(=O)N(Cc2ccccc2)C(=O)/C1=C\c1ccco1	25.9	57.6*	8.0	0.2	15.1
O=c1ccc2cc(O[C@@H]3O[C@@H](CO)[C@H](O)[C@@H](O)[C@@H]3O)c(O)cc2o1	9.9	-1.4	9.0	0.8	-1.4
CC1CC2(C)C(CCC3C2CCC2(C)C(OP(=O)(N4CC4)N4CC4)CCC32)CC1=O (stereo not given)	.	1.4	.	.	.
Nc1ncn[nH]1	-1.9	0.2	1.0	1.0	1.0
CCCCn1c(NC(=O)c2ccc(Br)o2)c(C(=O)OCC)c2nc3ccccc3nc21	-69.9	-69.7	78.0*	0.7	-1.0
COc1cc2c(cc1OC)CC[N+](C)=C2	2.7	56.9*	0.0	0.3	-2.9
COc1cc2c3cc1Oc1c(OC)c(OC)cc4c1[C@H](Cc1ccc(cc1)Oc1cc(ccc1O)C[C@H]3N(C)CC2)N(C)CC4	3.2	26.1	0.0	0.5	3.6
O=C1NC(=S)NC(=O)C1=Cc1ccc(Br)s1	31.6	54.0*	2.0	0.2	6.9
CN(C)C(=O)Oc1ccc2c(c1)O/C(=C\c1ccc(Cl)cc1)C2=O	3.8	-7.9	0.0	-7.1	0.7
Cc1cc(C)cc(N2C(=O)NC(=O)/C(=C\c3cc(C)n(C)c3C)C2=O)c1	21.7	-1.1	4.0	1.0	-1.1
CC1CCCN(C(=O)CCl)C1 (stereo not given)	56.4*	2.4	0.0	-0.9	-0.7
O=C(c1ccc(Br)cc1)C12CN3CN(CN(C3)C1)C2	2.6	-6.0	0.0	0.7	0.7
COc1cc2c3c(c1OC)Oc1ccc(cc1)C[C@H]1c4c(cc(OC)c(OC)c4Oc4ccc(cc4)C[C@@H]3N(C)CC2)CCN1C	-10.0	44.8*	0.0	.	2.8
CCCN1CCC[C@@H](c2cccc(O)c2)C1	-9.4	-9.5	0.0	0.0	-2.2
CC1CC(C)OP(=O)(OCCC#N)O1 (stereo not given)	.	-4.9	.	.	.
COc1ccc(N=Cc2c(O)n(Cc3ccccc3)c(=S)[nH]c2=O)c(OC)c1	-8.2	5.8	1.0	-2.7	6.5
CN(C)C(=O)Oc1ccc2c(c1)O/C(=C\c1cccc(Cl)c1)C2=O	9.1	53.3*	1.0	-2.3	4.0
S=P(NCCNP(=S)(N1CC1)N1CC1)(N1CC1)N1CC1	.	-2.4	.	.	.
O=C(Cn1ncc2c3ccccc3n(Cc3ccccc3F)c2c1=O)N1CCC2(CC1)OCCO2	-9.6	50.5*	0.0	0.5	-0.2
O=C1NC(=O)N(Cc2ccc(F)cc2)C(=O)/C1=C\C=C\c1ccco1	32.2	48.4*	11.0	0.7	0.5
CC(=O)O[C@@H]1/C=C/[C@](C)(O)C[C@@H](C)C/C=C/[C@H]2[C@@H]3O[C@]3(C)[C@@H](C)[C@H]3[C@H](Cc4ccccc4)NC(=O)[C@@]312	16.9	.	0.0	6.4*	-0.5
C=C(C)[C@@]12OC3(c4ccccc4)O[C@@H]1C1[C@@H]4O[C@]4(CO)[C@@H](O)[C@]4(O)C(=O)C(C)=C[C@H]4[C@@]1(O3)[C@H](C)[C@H]2OC(=O)/C=C/C=C/c1ccccc1 (stereo not given in full)	0.0	111.6*	0.0	0.2	30.4
Cc1ccc(N2C(=O)NC(=O)/C(=C/C=C/c3ccco3)C2=O)cc1	-1.3	83.0*	3.0	0.4	17.3
CCc1ccc(N2C(=O)NC(=O)/C(=C\C=C\c3ccco3)C2=O)cc1	2.2	70.5*	10.0	2.6	31.3
SMILES	VLA-4 inh	B2AR ag	GRK2 inh	Bfl-1 A1 inh	NTR1 agonist
COC(=O)C1=C(c2c(C)noc2C)C[C@@H]2CC[C@H]1N2C(=O)NCCOc1ccc(OC)cc1	25.4	-0.6	0.0	1.1	-0.8
Cc1ccccc1N1C(=O)/C(=C/c2ccco2)C(=O)NC1=S	4.8	.	100.0*	-0.2	.
O=C1NC(=O)N(c2ccccc2)C(=O)/C1=C\c1ccc([N+](=O)[O-])o1	10.6	.	93.0*	-0.5	0.1
Cc1ccc(OP2(=O)Nc3cc(C)c(C)cc3S2)cc1 (stereo not given)	.	13.1	.	.	.
COC(=O)C1=C(c2ccc(F)cc2F)C[C@@H]2CC[C@H]1N2C(=O)N1CCCCC1	-2.5	2.6	0.0	1.2	-1.5
C=CC[C@@H](CC/C=C/C=C/CC/C=C\[C@@H]1CSC([C@@H]2C[C@@H]2C)=N1)OC	19.4	20.1	0.0	.	4.2
CC1=C2[C@@H]3OC(=O)[C@H](C)C3CC[C@@]2(C)C=CC1=O (stereo not given in full)	0.4	0.6	2.0	-0.1	0.2
CC(C(N)=O)N1CC(c2ccccc2)CC1=O (stereo not given)	-15.0	0.2	3.0	-0.2	-0.1
CC1=NN(c2ccccc2)C(=O)C1/C=C1\C(=O)NC(=O)N(c2cc(C)cc(C)c2)C1=O (stereo not given)	-5.1	5.7	2.0	-0.9	1.9
CN(C)[C@@H]1C(=O)C(C(N)=O)=C(O)[C@@]2(O)C(=O)C3=C(O)c4c(O)cccc4[C@@](C)(O)[C@H]3C[C@@H]12	10.9	.	42.0*	-0.4	3.9
N#CSCC(=O)N1c2ccccc2CCc2ccccc21	10.3	51.8*	0.0	0.7	9.2
FC(F)(F)c1ccc2c(c1)N(CCCN1CCN(CCCl)CC1)c1ccccc1S2	4.2	68.3*	0.0	-0.1	1.6
CCc1ccccc1N1C(=O)NC(=O)/C(=C\c2cc(C)n(C)c2C)C1=O	-8.0	60.8*	0.0	0.7	5.1
CC(=O)N1Cc2cnnn2-c2ccccc2C1C#N (stereo not given)	.	-8.6	.	.	.
N#CC1c2ccccc2-n2nncc2CN1Cc1cc(Cl)cc(Cl)c1 (stereo not given)	.	94.1*	.	.	.
Cn1cccc1/C=C1/C(=O)NC(=S)N(Cc2ccc(F)cc2)C1=O	28.6	60.2*	2.0	1.1	22.7
CN1/C(=C\C=C2C(=O)NC(=S)NC2=O)C(C)(C)c2ccccc21	.	1.1	.	.	-2.7
O=C1NC(=S)NC(=O)C1=Cc1cccc2cc3ccccc3cc12	.	93.5*	.	.	.
CCCCN1C(=O)/C(=C/C=C/c2ccco2)C(=O)NC1=S	.	-0.3	.	.	.
COc1cc(C2(C#N)CCN(C)CC2)cc(OC)c1OC	.	5.6	.	.	.
Cc1cc(C)cc(N2C(=O)NC(=O)/C(=C\C=C\c3ccco3)C2=O)c1	35.5	58.5*	21.0	1.5	.
O=C1/C(=C/c2ccccc2)C[C@@]2(O)[C@H]3Cc4ccc(O)c5c4[C@@]2(CCN3CC2CC2)C1O5 (stereo not given in full)	5.6	69.4*	0.0	.	35.1
COc1c(O)cc2c(c1OC)-c1ccc(SC)c(=O)cc1C(NC(C)=O)CC2 (stereo not given)	.	28.5	.	.	.
